Potency data for nine molecules are collected here from PubChem BioAssay (Tox21).

Test [1] in a line: qHTS assay to identify small molecule antagonists of the glucocorticoid receptor (GR) signaling pathway - cell viability counter screen (AID 720693). Further: nearly all actives have a fitted effect of over 55% in size. Further: potency means the concentration at half of the fitted maximal effect. On the technique in general: qHTS replaces the single test concentration by a dilution series.
The nature of test [2]: qHTS assay for identifying genotoxic compounds that show differential cytotoxicity against isogenic chicken DT40 cell lines with known DNA damage response pathways - Rev3 mutant cell line (AID 743014). Further: nearly all actives have a fitted effect of over 55% in size. Further: potency means the concentration at half of the fitted maximal effect.
The nature of test [3]: qHTS assay to identify small molecule antagonists of the androgen receptor (AR) signaling pathway - cell viability counter screen (AID 743033; further: nearly all actives have a fitted effect of over 45% in size).
Test [4] is described as follows: qHTS assay to identify small molecule antagonists of the androgen receptor (AR) signaling pathway using the MDA cell line - cell viability counter screen (AID 743041; further: nearly all actives have a fitted effect of over 45% in size). Summed up:
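Compound exposure lasted 16 h at 37C in MDA-kb2 AR-luc cells stimulated with R1881. Protease-based CellTiter-Fluor reagent was applied for the final 30 min and fluorescence measured.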

Test [5] in a line: qHTS assay to identify small molecule antagonists of the thyroid receptor (TR) signaling pathway - cell viability counter screen (AID 743064). Further: nearly all actives have a fitted effect of over 50% in size. Summed up: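 In rat pituitary GH3.TRE-Luc reporter cells co-exposed to compound and 1 nM T3 for 23.5 h, cytotoxicity was assessed with CellTiter-Fluor in the same wells, read by fluorescence.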
Test [6] in a line: qHTS assay to identify small molecule antagonists of the thyroid receptor (TR) signaling pathway (AID 743065). Further: series mostly up to about 70 µM; nearly all actives have a fitted effect of over 55% in size. Summed up:
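GH3.TRE-Luc rat pituitary cells (two TREs driving luciferase) were dosed with compound, then stimulated with 1 nM T3 (final) for 23.5 h at 37 C. ONE-Glo luminescence was the read-out, with CellTiter-Fluor fluorescence as the cytotoxicity counter-screen.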

The test system of test [7] is thyroid hormone receptor (rat, GH3 cells). Description: qHTS assay to identify small molecule agonists of the thyroid receptor (TR) signaling pathway (AID 743066; calls by dose curve).
The nature of test [8]: qHTS assay to identify small molecule antagonists of the estrogen receptor alpha (ER-alpha) signaling pathway - cell viability counter screen (AID 743074; calls by dose curve; further: nearly all actives have a fitted effect of over 45% in size).
The next test has as its target Aromatase (Homo sapiens) (UniProt P11511). As to the kind of experiment: qHTS assay to identify aromatase inhibitors (AID 743083). Further: series mostly up to about 70 µM; nearly all actives have a fitted effect of over 55% in size.
Test [9] in a line: qHTS assay for identifying genotoxic compounds that show differential cytotoxicity against isogenic chicken DT40 cell lines with known DNA damage response pathways - Rad54/Ku70 mutant cell line (AID 743015). Further: nearly all actives have a fitted effect of over 60% in size. Further: potency means the concentration at half of the fitted maximal effect.
In test [10] the target is Estrogen receptor (Homo sapiens) (UniProt P03372). Description: qHTS assay to identify small molecule antagonists of the estrogen receptor alpha (ER-alpha) signaling pathway (AID 743069; active means well fitted curve in the direction sought with a large enough effect in the signal ratio in the repeat runs, not every such curve was filed as active; the % refers to the signal ratio). In outline: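 In this cell-based reporter format, GripTite HEK293 cells harbouring ER-alpha-UAS-bla were grown overnight with 2% charcoal-stripped FBS, dosed with DMSO-dissolved compounds, then challenged with 17beta-estradiol. After 18 hr at 37C, beta-lactamase activity was detected by FRET fluorescence.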
Chain of Estrogen receptor (Homo sapiens) (P03372 whole entry, looked up): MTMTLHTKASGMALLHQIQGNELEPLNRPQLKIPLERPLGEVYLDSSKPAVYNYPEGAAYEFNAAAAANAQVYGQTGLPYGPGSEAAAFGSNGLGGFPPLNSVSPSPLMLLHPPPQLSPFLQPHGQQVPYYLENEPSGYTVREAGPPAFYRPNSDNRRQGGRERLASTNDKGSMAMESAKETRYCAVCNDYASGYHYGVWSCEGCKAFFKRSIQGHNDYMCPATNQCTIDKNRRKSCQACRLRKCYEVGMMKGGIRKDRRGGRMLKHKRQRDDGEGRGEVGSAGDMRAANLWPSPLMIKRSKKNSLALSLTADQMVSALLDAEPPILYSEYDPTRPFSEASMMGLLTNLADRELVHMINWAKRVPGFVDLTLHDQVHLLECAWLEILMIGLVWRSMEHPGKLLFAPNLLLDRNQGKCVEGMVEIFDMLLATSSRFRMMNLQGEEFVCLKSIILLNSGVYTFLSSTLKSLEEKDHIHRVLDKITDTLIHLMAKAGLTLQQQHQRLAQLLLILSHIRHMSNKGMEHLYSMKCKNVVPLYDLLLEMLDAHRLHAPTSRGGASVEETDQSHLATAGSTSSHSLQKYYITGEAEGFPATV

For test [11] the target is unchanged. As to the kind of experiment: qHTS assay to identify small molecule agonists of the estrogen receptor alpha (ER-alpha) signaling pathway (AID 743075; calls by dose curve).
The target is the same in test [12]. Description: qHTS assay to identify small molecule agonists of the estrogen receptor alpha (ER-alpha) signaling pathway using the BG1 cell line (AID 743079). Further: nearly all actives have a fitted effect of over 20% in size. Further: potency means the concentration at half of the fitted maximal effect.
Test [13] in a line: qHTS assay to identify small molecule antagonists of the estrogen receptor alpha (ER-alpha) signaling pathway using the BG1 cell line (AID 743080; calls by dose curve;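 further: BG1 cells stimulated with 17beta-estradiol alongside compound; series mostly up to about 70 µM; nearly all actives have a fitted effect of over 25% in size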). Summed up:
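After 5 days in phenol-red-free 10% charcoal-stripped FBS medium, BG1-Luc-4E2 cells were seeded, left 24 h at 37 C, co-treated with compounds and 17beta-estradiol for 21.5 h, then assayed for viability and luciferase.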

A short description of test [14]: qHTS assay to identify small molecule antagonists of the estrogen receptor alpha (ER-alpha) signaling pathway using the BG1 cell line - cell viability counter screen (AID 743081).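 Further: compound given together with 17beta-estradiol as the ER stimulus; series mostly up to about 70 µM; nearly all actives have a fitted effect of over 45% in size.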
Test [15] has as its target Androgen receptor (Homo sapiens) (UniProt P10275). As to the kind of experiment: qHTS assay to identify small molecule agonists of the androgen receptor (AR) signaling pathway (AID 743036; active means well fitted activation curve with a large enough effect in the signal ratio in the repeat runs, with a control signal flat, not every such curve was filed as active; the % refers to the signal ratio). In outline:
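Cell-based FRET reporter assay: HEK293 line with a UAS-beta-lactamase construct, compounds added in DMSO, 16 h exposure at 37C, then 2 h substrate step at room temperature and fluorescence intensity read.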

For test [16] the target is unchanged. Description: qHTS assay to identify small molecule agonists of the androgen receptor (AR) signaling pathway using the MDA cell line (AID 743040; further: nearly all actives have a fitted effect of over 20% in size). In outline: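 Testing was done with the MDA-kb2 AR-luc line, a human breast carcinoma stably transfected with MMTV-luciferase containing AR and GR response elements. Cells were exposed 16 h at 37C before ONE-Glo luminescence detection.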

The target is the same in test [17]. Description: qHTS assay to identify small molecule antagonists of the androgen receptor (AR) signaling pathway using the MDA cell line (AID 743042; further: nearly all actives have a fitted effect of over 55% in size). In outline: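 MDA-kb2 breast carcinoma cells carrying MMTV-luciferase (AR/GR responsive) were co-treated with compounds and the agonist R1881 for 16 h at 37C. Inhibition read as ONE-Glo luminescence; CellTiter-Fluor fluorescence measured in parallel for cytotoxicity.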

Records with an inconclusive call do not appear. Active and inactive are the calls of the source. Unless noted, the call rests on the fitted dose curve; in most records, active means well fitted curve in the direction sought with a large enough effect in the repeat runs; inconclusive means weak or mixed curves; inactive means no such curve, though single readings can be large; an effect the other way counts as inactive or inconclusive.

Chain of Aromatase (Homo sapiens) (P11511 whole entry, looked up): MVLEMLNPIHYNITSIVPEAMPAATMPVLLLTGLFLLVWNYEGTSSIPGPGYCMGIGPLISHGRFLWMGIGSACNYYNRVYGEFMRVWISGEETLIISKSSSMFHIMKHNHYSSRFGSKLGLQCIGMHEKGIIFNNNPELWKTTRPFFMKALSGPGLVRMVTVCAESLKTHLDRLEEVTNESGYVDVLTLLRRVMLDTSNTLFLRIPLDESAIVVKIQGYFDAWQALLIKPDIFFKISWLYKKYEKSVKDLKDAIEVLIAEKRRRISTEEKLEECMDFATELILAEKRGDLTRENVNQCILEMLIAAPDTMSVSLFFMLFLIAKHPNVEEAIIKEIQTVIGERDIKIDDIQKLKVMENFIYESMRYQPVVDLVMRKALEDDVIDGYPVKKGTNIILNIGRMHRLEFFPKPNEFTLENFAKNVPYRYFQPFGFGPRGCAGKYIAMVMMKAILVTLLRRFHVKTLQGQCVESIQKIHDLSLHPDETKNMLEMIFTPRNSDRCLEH
Chain of Androgen receptor (Homo sapiens) (P10275 whole entry, looked up): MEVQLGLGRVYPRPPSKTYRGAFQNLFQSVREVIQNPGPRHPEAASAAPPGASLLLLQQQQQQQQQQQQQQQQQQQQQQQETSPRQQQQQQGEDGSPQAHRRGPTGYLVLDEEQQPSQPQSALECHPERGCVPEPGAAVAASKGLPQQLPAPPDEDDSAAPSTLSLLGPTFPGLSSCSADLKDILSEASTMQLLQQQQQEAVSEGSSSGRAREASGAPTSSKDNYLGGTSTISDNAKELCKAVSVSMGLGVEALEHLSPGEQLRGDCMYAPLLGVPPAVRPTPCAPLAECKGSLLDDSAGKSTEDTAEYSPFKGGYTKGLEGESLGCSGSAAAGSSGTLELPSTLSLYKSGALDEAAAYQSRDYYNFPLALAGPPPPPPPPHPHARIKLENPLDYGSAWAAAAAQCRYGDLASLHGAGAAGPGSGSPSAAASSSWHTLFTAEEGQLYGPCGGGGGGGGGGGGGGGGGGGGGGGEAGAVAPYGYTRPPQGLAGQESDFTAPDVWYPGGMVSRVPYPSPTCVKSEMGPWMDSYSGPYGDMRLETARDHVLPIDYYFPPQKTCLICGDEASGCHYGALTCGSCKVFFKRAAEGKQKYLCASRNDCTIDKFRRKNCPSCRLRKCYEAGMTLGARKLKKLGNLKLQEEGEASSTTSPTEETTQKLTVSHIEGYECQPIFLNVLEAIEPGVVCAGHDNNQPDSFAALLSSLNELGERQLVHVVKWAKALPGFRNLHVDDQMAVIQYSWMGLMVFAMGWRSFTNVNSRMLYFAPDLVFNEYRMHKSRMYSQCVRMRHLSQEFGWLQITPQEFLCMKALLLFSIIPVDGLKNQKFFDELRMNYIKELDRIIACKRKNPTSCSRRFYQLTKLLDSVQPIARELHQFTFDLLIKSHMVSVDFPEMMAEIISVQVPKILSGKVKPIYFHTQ

In the case of `COc1cc2c(c(OC)c1OC)-c1c(cc3c(c1OC)OCO3)C[C@@H](C)[C@](C)(O)C2`, the Potency entry in test [1], in test [2], in test [3], in [4], in test [5] and in [6] was “inactive” in each case. The Potency result (in [7]; in [8]; in the test with Aromatase (Homo sapiens)) was “inactive” each time.
In the case of `CC1(C)S[C@@H]2[C@H](NC(=O)[C@@H](NC(=O)N3CCNC3=O)c3ccccc3)C(=O)N2[C@H]1C(=O)O`, the Potency result in [1], in [2], in test [9], in [3], in test [4] and in test [10] was “inactive” throughout. Besides, the Potency entry (in [8]; in test [11]; in test [12]; in test [13]; in [14]; in the test with Aromatase (Homo sapiens)) was “inactive” throughout.
Turning to `COC1[C@@H](O[C@@H]2O[C@H](C)[C@@H](O[C@H]3C[C@@](C)(O)[C@H](OC(=O)CC(C)C)[C@H](C)O3)[C@H](N(C)C)[C@H]2O)[C@@H](CC=O)C[C@@H](C)[C@@H](O)/C=C/C=C/C[C@@H](C)OC(=O)C[C@H]1OC(C)=O` (stereo partly drawn), the Potency result in test [1], in [2], in [9], in [4], in test [5] and in test [6] was “inactive” throughout. In addition, the Potency result in [7], in test [10], in test [8], in [11], in test [12] and in test [13] was “inactive” throughout. For the same molecule, the Potency entry in the test with Aromatase (Homo sapiens) is “inactive”.
Take `CN[C@H](CC(C)C)C(=O)N[C@H]1C(=O)N[C@@H](CC(N)=O)C(=O)N[C@H]2C(=O)N[C@H]3C(=O)N[C@H](C(=O)N[C@@H](C(=O)O)c4cc(O)cc(O)c4-c4cc3ccc4O)[C@H](O)c3ccc(c(Cl)c3)Oc3cc2cc(c3O[C@@H]2O[C@H](CO)[C@@H](O)[C@H](O)[C@H]2O[C@H]2C[C@](C)(N)C(O)[C@H](C)O2)Oc2ccc(cc2Cl)[C@H]1O` (stereo partly drawn): the Potency result in test [1], in [2], in test [9], in test [3], in test [4] and in [6] was “inactive” each time. For the same molecule, the Potency result in [7], in test [10], in test [8], in test [11], in [12] and in test [13] was “inactive” in each case. Moreover, the Potency result (in [14]; with Aromatase (Homo sapiens)) was “inactive” each time.
Consider `CC(C)=CCC/C(C)=C/CC/C(C)=C/CC/C=C(\C)CC/C=C(\C)CCC=C(C)C`, for which the Potency entry in test [1], in test [2], in test [9], in [4], in test [5] and in test [6] was “inactive” in each case. Also, the Potency result in test [7], in test [10], in [8], in test [11], in test [12] and in [13] was “inactive” throughout. The Potency result (in test [14]; with Aromatase (Homo sapiens)) was “inactive” throughout.
Regarding `NC(=O)[C@@H]1CCCN1C(=O)[C@H](Cc1cnc[nH]1)NC(=O)[C@@H]1CCC(=O)N1`, the Potency entry in test [1], in [2], in [9], in test [4], in [6] and in test [7] was “inactive” each time. For the same molecule, the Potency result in test [10], in test [8], in test [11], in [12], in [13] and in [14] was “inactive” each time. Further, the Potency result in the test with Aromatase (Homo sapiens) is “inactive”.
As to `CCCCCCCCCCCCN1CCCC1=O`, the figures for the Potency in [1], in test [2] and in test [9] were 43.6 µM (active), 30.6 µM (active) and 30.6 µM (active), respectively. Further, the Potency entry (in test [3]; in [4]; in test [7]; in [14]; in the test with Aromatase (Homo sapiens)) was “inactive” throughout.
Turning to `CC[C@@H](C)[C@H](N)C(=O)O`, the Potency entry in [1], in test [2], in [9], in test [3], in [4] and in test [6] was “inactive” throughout. The Potency entry in test [7], in test [10], in test [8], in test [11], in test [13] and in test [14] was “inactive” each time. Also, the Potency entry with Aromatase (Homo sapiens) is “inactive”. Further, in test [12], the Potency is 26.6 µM (active).
On to `CCC[C@@H]1C[C@@H](C(=O)N[C@@H]([C@H]2O[C@H](SC)[C@H](OP(=O)(O)O)[C@@H](O)[C@H]2O)[C@H](C)Cl)N(C)C1`, for which the Potency result in [1], in test [2], in test [9], in test [15], in [16] and in test [4] was “inactive” throughout. The Potency result in [17], in test [6], in test [7], in test [10], in [8] and in test [11] was “inactive” in each case. For the same molecule, the Potency entry (in [12]; in [13]; in test [14]; with Aromatase (Homo sapiens)) was “inactive” throughout.
